The values below come from PubChem BioAssay (EPA / NIEHS).

A short description of assay [1]: ATG_DR4_LXR_CIS: Attagene CIS-FACTORIAL HepG2 Assay for human Liver X Receptor (LXR), DR4 submotif (AID 2282929). Particulars: HepG2 Attagene DR4 cis-reporter, mRNA transcription; AC50: actives raise or lower the signal unless noted; outcome: actives raise or lower the signal unless noted. The procedure, abridged: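 HepG2 cells transiently transfected with cis-promoter-driven multiplexed reporter units (DR4 element) were dosed for 24 h. Reporter mRNA was quantified by RT-PCR, fluorescent primer extension, HpaI digestion and capillary electrophoresis; bidirectional fitting versus DMSO baseline.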

Assay [2] has as its target Aryl hydrocarbon receptor (Homo sapiens) (UniProt P35869). Kind of assay: ATG_Ahr_CIS: Attagene CIS-FACTORIAL HepG2 Assay for human Aryl Hydrocarbon Receptor (Ahr) (AID 2282930). As to conditions: HepG2 AhR cis-factorial reporter transcription; actives raise or lower the signal. The procedure, abridged:
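HepG2 cells transiently transfected with cis-element-driven multiplexed reporter transcription units; endogenous transcription factor activity measured as reporter mRNA 24 h after dosing. RT-PCR, 6-FAM labelling, HpaI digestion, capillary electrophoresis; bidirectional fitting versus DMSO baseline.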

Assay [3] in a line: ATG_AP_1_CIS: Attagene CIS-FACTORIAL HepG2 Assay for human Activator Protein 1 (AP-1) (AID 2282931). Particulars: HepG2 Attagene cis-factorial AP-1 reporter mRNA; actives raise or lower the signal. The procedure, abridged:
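HepG2 cells transiently transfected with cis-element-driven multiplex reporter units; 24 h compound exposure. Reporter mRNA quantified by RT-PCR, FAM-labelled fragments resolved by capillary electrophoresis; bidirectional fit versus DMSO baseline.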

A short description of assay [4]: ATG_AP_2_CIS: Attagene CIS-FACTORIAL HepG2 Assay for human Activator Protein 2 (AP-2) (AID 2282932). Particulars: HepG2 AP-2 cis-reporter, Attagene transcription factor profiling; AC50: actives raise or lower the signal unless noted; outcome: actives raise or lower the signal unless noted. The procedure, abridged: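 Cells (HepG2) transfected with promoter-driven reporter constructs, treated 24 h. Total RNA reverse-transcribed, reporter cDNA PCR-amplified, FAM-labelled by primer extension, digested, resolved by capillary electrophoresis. Activity fitted both directions versus DMSO.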

Assay [5] in a line: ATG_BRE_CIS: Attagene CIS-FACTORIAL HepG2 Assay for human Bone Morphogenetic Protein (BMP) Response Element (BRE) (AID 2282933). Particulars: HepG2 BMP response element reporter, Attagene transcription factor profiling; actives raise or lower the signal. The procedure, abridged: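 Fluorescence-labelled reporter cDNA fragments, separated by capillary electrophoresis, gave the signal for this component of a 52-readout multiplex. HepG2 cells were transfected, exposed to chemicals for 24 h, and compared with DMSO using bidirectional fitting.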

The target in assay [6] is Retinoic acid receptor alpha (Homo sapiens) (UniProt P10276). Put plainly: ATG_DR5_RAR_CIS: Attagene CIS-FACTORIAL HepG2 Assay for human Retinoic Acid Receptor Alpha (RARE), DR5 submotif (AID 2282934).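 As to AC50: reporter responds to endogenous RAR alpha beta and gamma in HepG2 not RARA alone.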 As to conditions: HepG2 Attagene cis-factorial RARE DR5 reporter, mRNA; actives raise or lower the signal. The procedure, abridged: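 HepG2 cells transiently transfected with multiplexed reporter units under cis (DR5 RARE) promoters, so endogenous transcription factor activity is measured. After 24 h compound exposure, reporter mRNA is quantified by RT-PCR with fluorescent labelling and capillary electrophoresis; bidirectional fitting versus DMSO.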

The target in assay [7] is Transcription factor E2F1 (Homo sapiens) (UniProt Q01094). Kind of assay: ATG_E2F_CIS: Attagene CIS-FACTORIAL HepG2 Assay for human E2F Transcription Factor 1 (AID 2282935). Particulars: HepG2 Attagene cis-reporter, E2F reporter RNA transcripts; actives raise or lower the signal. The procedure, abridged: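 First, HepG2 cells were transfected with reporter transcription units. Next, they were dosed for 24 h. Then RNA was isolated, converted to cDNA, PCR-amplified, FAM-labeled, HpaI-digested and analyzed by capillary electrophoresis.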

The nature of assay [8]: ATG_E_Box_CIS: Attagene CIS-FACTORIAL HepG2 Assay for human Enhancer Box (E-box) (AID 2282936). Particulars: HepG2 E-box cis-reporter transcription, actives raise or lower the signal. The procedure, abridged:
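Endogenous transcription factor activity was sensed in human HepG2 liver cells through transfected cis-promoter reporter units. After 24 h of dosing, total RNA was reverse-transcribed and reporter cDNA resolved by capillary electrophoresis.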

Assay [9] in a line: ATG_M_61_CIS: Attagene CIS-FACTORIAL HepG2 Assay for M61 Transcription Factor (Internal Marker) (AID 2282937). As to conditions: HepG2 Attagene CIS-FACTORIAL M61 internal marker reporter; actives raise or lower the signal. The procedure, abridged: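 HepG2 cells transiently transfected with cis-element-driven multiple reporter transcription units, dosed for 24 h. Reporter mRNA measured by RT-PCR, 6-FAM primer-extension labelling, HpaI digestion and capillary electrophoresis; bidirectional fit versus DMSO baseline.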

A short description of assay [10]: ATG_EGR_CIS: Attagene CIS-FACTORIAL HepG2 Assay for human Early Growth Response 1 (EGR1) (AID 2282938). As to conditions: HepG2 Attagene CIS-FACTORIAL EGR reporter mRNA; actives raise or lower the signal. The procedure, abridged:
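HepG2 cells transiently transfected with cis-promoter-driven multiplexed reporter transcription units; reporter mRNA measured 24 h after compound dosing by RT-PCR, 6-FAM primer extension, HpaI digestion and capillary electrophoresis. Bidirectional fit versus DMSO baseline.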

Assay [11] is described as follows: ATG_M_19_CIS: Attagene CIS-FACTORIAL HepG2 Assay for M19 Transcription Factor (Internal Marker) (AID 2282939). Particulars: HepG2 Attagene CIS-FACTORIAL M19 internal marker reporter; actives raise or lower the signal. The procedure, abridged:
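HepG2, MRTU transient transfection, 24 h dosing. Total RNA → RT-PCR → 6-FAM primer extension → HpaI digest → CE fluorescence. Bidirectional curve fit, DMSO negative control.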

Assay [12] can be described thus: ATG_ERE_CIS: Attagene CIS-FACTORIAL HepG2 Assay for Estrogen Response Element (ERE) (AID 2282940). Particulars: HepG2 ERE cis-reporter, Attagene RNA transcript; actives raise or lower the signal. The procedure, abridged: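 After a 24 h chemical treatment, RNA from reporter-transfected HepG2 cells is reverse-transcribed, PCR-amplified and fluorescently labelled. Fragments separated by capillary electrophoresis give reporter signal; DMSO serves as negative control.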

Assay [13] is described as follows: ATG_Ets_CIS: Attagene CIS-FACTORIAL HepG2 Assay for human Erythroblast Transformation Specific (ETS) (AID 2282941). As to conditions: HepG2 ETS cis-reporter transcription; AC50: actives raise or lower the signal unless noted; outcome: actives raise or lower the signal unless noted. The procedure, abridged:
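RT-PCR/capillary electrophoresis fluorescence read-out of reporter mRNA; HepG2 transient multi-reporter transfection; 24 h compound exposure; gain or loss of signal fitted bidirectionally relative to DMSO.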

The target of assay [14] is Hepatocyte nuclear factor 3-beta (Homo sapiens) (UniProt Q9Y261). Put plainly: ATG_FoxA2_CIS: Attagene CIS-FACTORIAL HepG2 Assay for human Forkhead box A2 (FOXA2) (AID 2282942). Particulars: HepG2 cis-reporter transcription factor activity, 24 h; actives raise or lower the signal. The procedure, abridged:
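HepG2 cells transiently transfected with multiple cis-regulated reporter transcription units, dosed for 24 h. Reporter mRNA measured by RT-PCR, 6-FAM labelling, HpaI digestion and capillary electrophoresis; bidirectional fitting against DMSO baseline.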

Assay [15] can be described thus: ATG_FoxO_CIS: Attagene CIS-FACTORIAL HepG2 Assay for human Forkhead box O (FoxO) (AID 2282943). Particulars: HepG2 Attagene cis-reporter, FoxO element, mRNA; actives raise or lower the signal. The procedure, abridged: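 HepG2 cells transiently transfected with cis-promoter-driven multiple reporter transcription units; 24 h after chemical dosing, reporter mRNA quantified by RT-PCR, fluorescent primer extension, HpaI digestion and capillary electrophoresis. Bidirectional fitting versus DMSO baseline.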

A short description of assay [16]: ATG_GATA_CIS: Attagene CIS-FACTORIAL HepG2 Assay for human GATA Binding Protein (AID 2282944). Particulars: HepG2 GATA cis-element reporter, Attagene multiplex mRNA; actives raise or lower the signal. The procedure, abridged:
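Cells: HepG2, transiently transfected with cis-regulated reporter transcription units. Exposure: 24 h. Detection: RT-PCR plus capillary electrophoresis of FAM-labeled fragments. Analysis: bidirectional, DMSO as baseline.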

A short description of assay [17]: ATG_GLI_CIS: Attagene CIS-FACTORIAL HepG2 Assay for human Zinc Finger Protein GLI1 (AID 2282945). Particulars: HepG2, Attagene cis-factorial reporter mRNA, GLI element; actives raise or lower the signal. The procedure, abridged: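 HepG2 cells transiently transfected with cis-promoter multiplexed reporter units report endogenous transcription factor activity. After 24 h chemical exposure, reporter mRNA was quantified by RT-PCR, 6-FAM labelling, HpaI digestion and capillary electrophoresis, with bidirectional fitting against DMSO.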

Assay [18] concerns the target Bile acid receptor (Homo sapiens) (UniProt Q96RI1). Put plainly: ATG_IR1_CIS: Attagene CIS-FACTORIAL HepG2 Assay for human Nuclear Receptor Subfamily 1 Group H Member 4 (NR1H4), IR1 submotif (AID 2282946). As to conditions: IR1 reporter transcription, actives raise or lower the signal. The procedure, abridged: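 Readout: reporter transcript levels by RT-PCR with fluorescent capillary electrophoresis, from HepG2 cells transiently transfected with multiplexed cis-regulated reporters and dosed 24 h. Gain- or loss-of-signal fitted versus DMSO negative control.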

The nature of assay [19]: ATG_ISRE_CIS: Attagene CIS-FACTORIAL HepG2 Assay for human Interferon Regulatory Factor 1 (IRF1) binding to an Interferon-Stimulated Response Element (ISRE) (AID 2282948). Particulars: HepG2 ISRE cis-reporter (Attagene), mRNA transcription readout; actives raise or lower the signal. The procedure, abridged:
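Read-out: fluorescent RT-PCR products resolved by capillary electrophoresis, reporting endogenous transcription factor activity via ISRE-driven reporter mRNA in transfected HepG2 cells dosed for 24 h; gain or loss fitted relative to DMSO.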

Molecules are shown by their SMILES. The source made the active and inactive calls. The calls were made as follows: active = hit-call score of the fitted dose curve at least 0.9, where 1 is the maximum; inactive = score below 0.9.

Sequence of Transcription factor E2F1 (Homo sapiens) (Q01094 whole entry, looked up): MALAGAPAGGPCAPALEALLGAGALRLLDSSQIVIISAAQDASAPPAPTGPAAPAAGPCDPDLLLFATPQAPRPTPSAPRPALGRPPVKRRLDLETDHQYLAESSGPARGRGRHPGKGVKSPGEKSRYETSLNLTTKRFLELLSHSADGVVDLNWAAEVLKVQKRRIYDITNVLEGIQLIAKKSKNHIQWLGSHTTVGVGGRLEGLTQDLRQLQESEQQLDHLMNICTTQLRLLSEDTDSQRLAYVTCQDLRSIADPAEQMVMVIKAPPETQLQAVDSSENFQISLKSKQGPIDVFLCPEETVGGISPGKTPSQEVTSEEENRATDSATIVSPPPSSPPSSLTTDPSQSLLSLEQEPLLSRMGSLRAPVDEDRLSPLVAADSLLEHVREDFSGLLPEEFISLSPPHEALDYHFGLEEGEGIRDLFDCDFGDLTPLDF
Sequence of Aryl hydrocarbon receptor (Homo sapiens) (P35869 whole entry, looked up): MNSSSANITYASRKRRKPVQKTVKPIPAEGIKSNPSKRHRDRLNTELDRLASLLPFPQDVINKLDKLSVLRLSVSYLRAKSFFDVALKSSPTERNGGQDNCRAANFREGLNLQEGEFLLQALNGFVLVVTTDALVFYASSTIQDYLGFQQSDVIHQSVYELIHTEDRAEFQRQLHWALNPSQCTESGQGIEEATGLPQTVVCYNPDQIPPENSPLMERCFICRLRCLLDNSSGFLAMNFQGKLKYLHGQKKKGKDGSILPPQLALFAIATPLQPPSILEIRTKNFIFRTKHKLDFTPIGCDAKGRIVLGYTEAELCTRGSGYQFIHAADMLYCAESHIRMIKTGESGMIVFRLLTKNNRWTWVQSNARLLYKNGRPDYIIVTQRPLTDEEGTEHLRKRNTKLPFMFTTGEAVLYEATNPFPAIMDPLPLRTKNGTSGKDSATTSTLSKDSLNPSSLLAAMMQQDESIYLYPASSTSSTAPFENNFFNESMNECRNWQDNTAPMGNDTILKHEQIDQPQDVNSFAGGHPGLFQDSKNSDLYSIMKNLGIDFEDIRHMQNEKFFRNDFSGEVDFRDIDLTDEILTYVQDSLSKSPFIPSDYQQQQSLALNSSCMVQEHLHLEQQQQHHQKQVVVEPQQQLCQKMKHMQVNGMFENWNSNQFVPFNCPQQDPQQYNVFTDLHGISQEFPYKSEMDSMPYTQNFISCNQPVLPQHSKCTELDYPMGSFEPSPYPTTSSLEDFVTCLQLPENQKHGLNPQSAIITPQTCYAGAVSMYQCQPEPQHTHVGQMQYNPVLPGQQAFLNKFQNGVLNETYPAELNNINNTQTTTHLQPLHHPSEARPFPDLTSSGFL
Sequence of Retinoic acid receptor alpha (Homo sapiens) (P10276 whole entry, looked up): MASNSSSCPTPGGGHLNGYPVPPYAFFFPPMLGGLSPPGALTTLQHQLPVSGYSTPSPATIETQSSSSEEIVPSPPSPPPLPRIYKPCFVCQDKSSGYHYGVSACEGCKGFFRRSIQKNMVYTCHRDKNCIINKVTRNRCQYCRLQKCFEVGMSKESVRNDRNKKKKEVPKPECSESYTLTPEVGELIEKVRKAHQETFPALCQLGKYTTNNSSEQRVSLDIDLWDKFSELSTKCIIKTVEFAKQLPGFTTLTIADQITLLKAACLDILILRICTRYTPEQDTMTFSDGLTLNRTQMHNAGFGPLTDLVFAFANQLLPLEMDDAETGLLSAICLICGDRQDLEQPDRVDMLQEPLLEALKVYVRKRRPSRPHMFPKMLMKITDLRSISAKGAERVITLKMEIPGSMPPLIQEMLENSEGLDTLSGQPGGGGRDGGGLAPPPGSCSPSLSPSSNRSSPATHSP
Sequence of Hepatocyte nuclear factor 3-beta (Homo sapiens) (Q9Y261 whole entry, looked up): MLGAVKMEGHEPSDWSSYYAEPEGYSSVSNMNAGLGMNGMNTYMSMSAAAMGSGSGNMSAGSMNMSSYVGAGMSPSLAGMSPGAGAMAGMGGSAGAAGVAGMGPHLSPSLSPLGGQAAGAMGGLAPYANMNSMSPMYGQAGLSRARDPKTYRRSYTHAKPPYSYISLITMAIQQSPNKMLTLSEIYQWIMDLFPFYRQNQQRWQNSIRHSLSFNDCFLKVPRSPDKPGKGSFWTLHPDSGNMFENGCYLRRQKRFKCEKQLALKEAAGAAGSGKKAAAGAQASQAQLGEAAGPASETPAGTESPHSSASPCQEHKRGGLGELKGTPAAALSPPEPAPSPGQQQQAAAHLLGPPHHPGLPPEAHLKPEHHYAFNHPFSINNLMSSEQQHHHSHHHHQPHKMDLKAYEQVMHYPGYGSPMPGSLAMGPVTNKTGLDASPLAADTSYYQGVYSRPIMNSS
Sequence of Bile acid receptor (Homo sapiens) (Q96RI1 whole entry, looked up): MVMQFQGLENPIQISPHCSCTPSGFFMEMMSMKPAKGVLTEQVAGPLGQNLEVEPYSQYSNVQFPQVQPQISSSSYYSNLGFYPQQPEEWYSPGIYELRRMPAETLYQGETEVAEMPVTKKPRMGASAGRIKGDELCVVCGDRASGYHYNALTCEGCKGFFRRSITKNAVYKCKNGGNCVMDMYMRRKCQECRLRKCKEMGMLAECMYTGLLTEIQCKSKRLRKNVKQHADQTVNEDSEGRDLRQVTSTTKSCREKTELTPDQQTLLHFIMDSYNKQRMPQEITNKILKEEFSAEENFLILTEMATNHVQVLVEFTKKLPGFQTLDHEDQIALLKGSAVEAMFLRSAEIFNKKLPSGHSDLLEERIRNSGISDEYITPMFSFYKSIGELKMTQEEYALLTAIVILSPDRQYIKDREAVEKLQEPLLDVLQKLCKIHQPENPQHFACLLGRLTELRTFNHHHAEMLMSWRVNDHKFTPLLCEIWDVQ

Consider `CCCCCCCCCCCCCCCCCC[N+](C)(C)Cc1ccccc1`, for which the AC50 was 12.8 µM (active) in assay [1]; 12.3 µM (active) in assay [2]; 88.1 µM (active) in [4]; 4.38 µM (active) in assay [5]; 12.8 µM (active) in assay [7]; 18.4 µM (active) in [8]. In assay [19], the AC50 is 12.8 µM (active). The compound was called inactive in assay [3], in assay [6], in assay [9], in assay [10], in [11] and in assay [12]. The result in assay [13], in assay [14], in [15], in assay [16], in assay [17] and in assay [18] was inactive.
On to `CC1COCc2cc3c(cc21)C(C)(C)C(C)C3(C)C` (stereo not given), for which the AC50 is 158 µM (active) in assay [1]; 91.3 µM (active) in [2]; 79.4 µM (active) in assay [3]; 173 µM (active) in assay [4]; 100 µM (active) in assay [6]; 159 µM (active) in assay [7]. The concentration at half-maximal activity (AC50) in assay [8] is 179 µM (active); in assay [10], 152 µM (active); in assay [16], 158 µM (active). In addition, the compound was called inactive in [5], in assay [9], in [11], in [12], in assay [13] and in assay [14]. The compound was classed as inactive in assay [15], in [17], in assay [18] and in assay [19].
As for `C=CC(C)(CCC=C(C)C)OC(C)=O` (stereo not given), the compound was classed as inactive in assay [1], in [2], in assay [3], in [4], in [5] and in assay [6]. Moreover, the compound was classed as inactive in assay [7], in [8], in assay [9], in assay [10], in [11] and in assay [12]. The compound was classed as inactive in assay [13], in assay [14], in assay [15], in assay [16], in assay [17] and in [18]. Also, the call in [19] was inactive.
With `NNC(=O)CCCCC(=O)NN`, the call in [1], in assay [2], in assay [3], in assay [4], in assay [5] and in assay [6] was inactive. Further, the result in assay [7], in [8], in assay [9], in [10], in assay [11] and in assay [12] was inactive. The compound was classed as inactive in assay [13], in assay [14], in [15], in assay [16], in assay [17] and in [19].
